Data reported in the supplement of paper PMC9942566.
± gives the standard deviation of the averaged measurements.

The molecules below were run on Serratia marcescens K904 PosmB-luxCDABE reporter (pMQ747) (assay: PosmB-lux reporter fold induction (RLU/OD600 relative to no-compound control), highest over Biolog concentrations; higher = stronger Rcs reporter activation). Details: wild type K904; 4 h.
Protocol: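 Serratia marcescens K904 (wild type) or its isogenic ΔrcsB mutant, carrying the Rcs-dependent PosmB-luxCDABE reporter plasmid pMQ747, was grown in LB at OD600 0.1 in Biolog Phenotype MicroArray plates PM11-20 for 4 h at 30-32°C. Each compound is present at 3-4 proprietary concentrations (not stated); per the Fig. S1 legend the value given is the highest fold over those wells. Three independent trials.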

SMILES | PosmB-lux reporter fold induction
CN[C@@H]1[C@H](O)[C@H](NC)[C@H]2O[C@@]3(O)C(=O)C[C@@H](C)O[C@H]3O[C@@H]2[C@H]1O [Spectinomycin] (Biolog plate: PM12, well positions: G1-4) | 1.57 ± 0.26
CN(C)[C@@H]1C(O)=C(C(=O)NCN2CCCC2)C(=O)[C@@]2(O)C(O)=C3C(=O)c4c(O)cccc4[C@@](C)(O)[C@H]3C[C@@H]12 [Rolitetracycline] (Biolog plate: PM13, well positions: D9-12) | 1.49 ± 0.23
CO[C@@]1(NC(=O)C(C(=O)O)c2ccc(O)cc2)C(=O)N2C(C(=O)O)=C(CSc3nnnn3C)CO[C@@H]21 (stereo not given in full) [Moxalactam] (Biolog plate: PM13, well positions: H5-8) | 1.69 ± 0.24
CN(C)CCC=C1c2ccccc2CCc2ccccc21 [amitriptyline] (Biolog plate: PM20, well positions: A2-4) | 1.19 ± 0.11
COc1ccc(CO)cc1OC [3,4-Dimethoxy-benzyl alcohol] (Biolog plate: PM15, well positions: F1-4) | 2.75 ± 1.1
c1cnc2c(c1)ccc1cccnc12 [1,10-Phenanthroline] (Biolog plate: PM15, well positions: C9-12) | 1.36 ± 0.36
O=c1c(O)c(-c2cc(O)c(O)c(O)c2)oc2cc(O)cc(O)c12 [myricetin] (Biolog plate: PM18, well positions: G9-12) | 1.05 ± 0.13
O=C1C=C(O)C(=O)c2ccccc21 [lawsone] (Biolog plate: PM19, well positions: E9-12) | 1.63 ± 0.34
NC[C@H]1O[C@H](O[C@H]2[C@H](O)[C@@H](O[C@H]3O[C@H](CO)[C@@H](O)[C@H](N)[C@H]3O)[C@H](N)C[C@@H]2N)[C@H](N)C[C@@H]1O [Tobramycin] (Biolog plate: PM12, well positions: F1-4) | 1.6 ± 0.2
CN[C@@H]1[C@@H](O[C@H]2O[C@H](CO)[C@@H](N)[C@H](O)[C@H]2O)OC2C[C@@H](N)[C@@H](O[C@H]3[C@H](O)[C@@H](O)[C@H](N)C[C@@H]3N)OC2[C@@H]1O (stereo not given in full) [apramycin] (Biolog plate: PM20, well positions: A5-8) | 1.85 ± 0.71
O=C(O)c1cc(O)c(O)c(O)c1 [gallic acid] (Biolog plate: PM19, well positions: A5-8) | 1.46 ± 0.28
Nc1ccc(S(=O)(=O)Nc2nccs2)cc1 [Sulfathiazole] (Biolog plate: PM12, well positions: F5-8) | 1.88 ± 0.029
CC1(C)S[C@@H]2[C@H](NC(=O)[C@H](NC(=O)N3CCNC3=O)c3ccccc3)C(=O)N2[C@H]1C(=O)O [Azlocillin] (Biolog plate: PM13, well positions: B1-4) | 1.96 ± 0.43
NCC[C@H](O)C(=O)N[C@@H]1C[C@H](N)[C@@H](O[C@H]2O[C@H](CN)[C@@H](O)[C@H](O)[C@H]2O)[C@H](O)[C@H]1O[C@H]1O[C@H](CO)[C@@H](O)[C@H](N)[C@H]1O [Amikacin] (Biolog plate: PM11, well positions: A2-4) | 1.4 ± 0.2
[Na+].[Na+].[O]=[W](=[O])([O-])[O-] [sodium tungstate] (Biolog plate: PM17, well positions: E9-12) | 1.69 ± 0.46
C[C@H]1O[C@@H](n2cc(F)c(=O)[nH]c2=O)[C@H](O)[C@@H]1O [5-fluoro-5'-deoxyuridine] (Biolog plate: PM18, well positions: H1-4) | 1.12 ± 0.19
O=C(O)/C=C/c1ccccc1 [cinnamic acid] (Biolog plate: PM19, well positions: C9-12) | 9.92 ± 5.1
O=C(O)c1cn(C2CC2)c2cc(N3CCNCC3)c(F)cc2c1=O [ciprofloxacin] (Biolog plate: PM20, well positions: D5-8) | 1.63 ± 0.41
Oc1c(Cl)cc(Cl)c2cccnc12 [5,7-Dichloro-8-hydroxyquinoline] (Biolog plate: PM15, well positions: C1-4) | 2.24 ± 0.92
Cc1cc(C)nc(NS(=O)(=O)c2ccc(N)cc2)n1 [Sulfamethazine] (Biolog plate: PM12, well positions: D5-8) | 3.6 ± 0.65

SMILES | PosmB-lux reporter fold induction
O=C(N[C@H](CO)[C@H](O)c1ccc([N+](=O)[O-])cc1)C(Cl)Cl [Chloramphenicol] (Biolog plate: PM11, well positions: F1-4) | 1.4 ± 0.62
CC1(C)S[C@@H]2[C@H](NC(=O)[C@H](N)c3ccccc3)C(=O)N2[C@H]1C(=O)O [Ampicillin] (Biolog plate: PM13, well positions: A2-4) | 1.39 ± 0.02
C[n+]1cc2c3c(ccc2c2ccc4cc5c(cc4c21)OCO5)OCO3 [Sanguinarine] (Biolog plate: PM14, well positions: A9-12) | 1.83 ± 0.71
O=C1OC(CN2CCOCC2)CN1/N=C/c1ccc([N+](=O)[O-])o1 (stereo not given) [Furaltadone] (Biolog plate: PM14, well positions: A5-8) | 1.52 ± 0.2
O=C(N[C@H](CO)[C@H](O)c1ccc([N+](=O)[O-])cc1)C(Cl)Cl [Chloramphenicol] (Biolog plate: PM14, well positions: F1-4) | 2.41 ± 1.1
OC(CCN1CCCCC1)(c1ccccc1)c1ccccc1 [pridinol] (Biolog plate: PM20, well positions: F9-12) | 2.86 ± 0.61
NCC(=O)O [Glycine] (Biolog plate: PM13, well positions: F5-8) | 1.52 ± 0.2
CO[C@H]1C[C@H](O[C@H]2[C@H](C)[C@@H](O[C@@H]3O[C@H](C)C[C@H](N(C)C)[C@H]3OC(C)=O)[C@@H](C)C[C@@]3(CO3)C(=O)[C@H](C)[C@@H](OC(C)=O)[C@@H](C)[C@@H](C)OC(=O)[C@@H]2C)O[C@@H](C)[C@@H]1OC(C)=O [troleandomycin] (Biolog plate: PM20, well positions: H9-12) | 1.36 ± 0.24
O=c1[nH]c(=O)n([C@H]2C[C@H](O)[C@@H](CO)O2)cc1C(F)(F)F [trifluorothymidine] (Biolog plate: PM18, well positions: B1-4) | 1.81 ± 0.69
CCN1CCN(C(=O)N[C@@H](C(=O)N[C@@H]2C(=O)N3C(C(=O)O)=C(CSc4nnnn4C)CS[C@H]23)c2ccc(O)cc2)C(=O)C1=O [cefoperazone] (Biolog plate: PM17, well positions: G9-12) | 2.11 ± 0.69
COc1ccc(C[C@H](N)C(=O)N[C@H]2[C@@H](O)[C@H](n3cnc4c(N(C)C)ncnc43)O[C@@H]2CO)cc1 [Puromycin] (Biolog plate: PM15, well positions: F9-12) | 1.9 ± 0.2
O=C1CN(/N=C/c2ccc([N+](=O)[O-])o2)C(=O)N1 [Nitrofurantoin] (Biolog plate: PM14, well positions: E5-8) | 2.33 ± 0.28
O.O=S(=O)([O-])[O-].O=S(=O)([O-])[O-].O=S(=O)([O-])[O-].[Al+3].[Al+3] [aluminum sulfate] (Biolog plate: PM16, well positions: F9-12) | 1.33 ± 0.3
O=C([O-])c1ccccc1O.[Na+] [sodium salicylate (NSAID)] (Biolog plate: PM17, well positions: B1-4) | 5.52 ± 2
Oc1c(Cl)cc(Cl)c(Cl)c1Cc1c(O)c(Cl)cc(Cl)c1Cl [hexa-chlorophene] (Biolog plate: PM20, well positions: E9-12) | 1.62 ± 0.6
c1ccc(-c2ccccn2)nc1 [2,2'-Dipyridyl] (Biolog plate: PM13, well positions: B5-8) | 1.97 ± 0.26
S=c1nc[nH]c2nc[nH]c12 [6-Mercapto-purine] (Biolog plate: PM13, well positions: C1-4) | 1.6 ± 0.2
C1COCCOCCOCCOCCOCCO1 [18-crown-6 ether] (Biolog plate: PM20, well positions: D9-12) | 2.22 ± 0.31
CSc1ccc2c(c1)N(CCC1CCCCN1C)c1ccccc1S2 (stereo not given) [thioridazine] (Biolog plate: PM20, well positions: C1-4) | 0.902 ± 0.17
Nc1ccc(S(N)(=O)=O)cc1 [sulfanilamide] (Biolog plate: PM16, well positions: B5-8) | 0.986 ± 0.29
